Inconclusive results are not listed. A call without a number means that no potency is given here. Calls of active or inactive are those of the source. The call rests on the fitted dose curve; in most records, active means well fitted curve in the direction sought with a large enough effect; inconclusive means small, poorly fitted or top-dose-only effect, or another doubt; inactive means no such curve, though single readings can be large; an effect the other way counts as inactive or inconclusive.
Experiments:
[1] = qHTS for ATAD5 Antagonist screened against the NCATS CANVASS Library (AID 1347370); settings: HEK293T-ATAD5-luc, 5-FUrd stimulated, luminescence, 16 h; series mostly up to 91.4 µM;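 further: HEK293T cells carrying an ATAD5 luciferase reporter co-treated with 10 µM 5-fluorouridine; nearly all actives have a fitted effect of over 65% in size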
In short: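 Compounds (11-point) co-dosed with 10 µM 5-FUrd for 16 h at 37 °C onto HEK293T-ATAD5 luciferase reporter cells. Viability measured by CellTiter-Fluor fluorescence, then ATAD5 reporter signal by luminescence.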

[2] = J3T Cancer Cell Toxicity qHTS against the NCATS CANVASS Library (AID 1347371); settings: J3T dog glioma viability, ATP luminescence, 72 h; series mostly up to 91.4 µM;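 further: J3T is a canine glioma cancer cell line seeded at 500 cells per well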
In short: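 Cytotoxicity read as CellTiterGlo ATP luminescence after 72 h incubation (37C, 5% CO2) of J3T canine glioma cells (500/well) with an 11-point compound series.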

[3] = target: Nuclear receptor subfamily 1 group I member 3 (Homo sapiens) (UniProt Q14994); assay: qHTS for Constitutive Androstane Receptor (CAR) Antagonist screened against the NCATS CANVASS Library (AID 1347372); settings: HepG2-hCAR-CYP2B6 luciferase, CITCO-stimulated antagonist mode; series mostly up to 91.4 µM;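 further: cells stimulated with 50 nM CITCO agonist so inhibition reflects antagonism; luciferase from CYP2B6 promoter reporter driven by hCAR in HepG2 cells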
Nuclear receptor subfamily 1 group I member 3 (Homo sapiens), sequence (Q14994 whole entry, looked up): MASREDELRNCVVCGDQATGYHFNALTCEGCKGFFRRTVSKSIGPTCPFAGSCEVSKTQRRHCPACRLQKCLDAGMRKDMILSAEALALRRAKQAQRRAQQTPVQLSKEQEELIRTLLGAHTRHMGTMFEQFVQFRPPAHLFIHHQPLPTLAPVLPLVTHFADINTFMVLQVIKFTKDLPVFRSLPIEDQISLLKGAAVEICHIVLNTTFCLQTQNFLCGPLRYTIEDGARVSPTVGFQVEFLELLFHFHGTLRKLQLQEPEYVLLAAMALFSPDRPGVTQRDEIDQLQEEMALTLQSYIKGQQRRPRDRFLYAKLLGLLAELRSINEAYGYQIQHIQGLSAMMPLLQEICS
In short: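 Luminescence readout (ONE-Glo, 30 min RT) of CYP2B6-2.2kb reporter in HepG2-hCAR cells after 24hr, 37C treatment with compound against 50 nM CITCO; CellTiter-Fluor viability read beforehand.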

[4] = target: Nuclear receptor subfamily 1 group I member 3 (Homo sapiens) (UniProt Q14994); assay: qHTS for Constitutive Androstane Receptor (CAR) Agonist screened against the NCATS CANVASS Library (AID 1347373); settings: HepG2-hCAR-CYP2B6 luciferase reporter, ONE-Glo luminescence; series mostly up to 91.4 µM;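 further: every well also contained 1.5 µM PK11195 alongside the test compound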
In short: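 Agonist mode with 1.5uM PK11195 present: compounds for 24hr on HepG2-hCAR-CYP2B6 cells. CellTiter-Fluor fluorescence (ex 405, em 540 nm) gives viability; ONE-Glo luminescence reports CAR activation.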

[5] = 10-beta competent E. coli microbial cell viability qHTS against the NCATS CANVASS Library (AID 1347376); settings: E. coli 10-beta viability, BacTiter-Glo ATP luminescence, overnight; series mostly up to 91.4 µM
In short: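 Read-out: BacTiter-Glo ATP luminescence, taken 20 min after reagent addition. Beforehand, 10-beta competent E. coli at 0.2 OD had been incubated overnight at 37C with compounds at 11 concentrations.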

[6] = DH5-alpha competent E. coli microbial cell viability qHTS against the NCATS CANVASS Library (AID 1347377); settings: BacTiter-Glo ATP luminescence, overnight; series mostly up to 91.4 µM
In short: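 Bacterial viability as ATP-dependent luminescence (BacTiter-Glo), read after overnight 37 °C exposure of DH5-alpha competent E. coli to compounds in 11-point titration.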

[7] = qHTS for H2AX Agonists against the NCATS CANVASS Library (AID 1347378); settings: CHO-K1 H2AX phosphorylation, HTRF TR-FRET, 3 h; series mostly up to 76.9 µM
In short: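 CHO-K1 cells were plated overnight at 37C, then exposed to compounds (concentration series, 0.76% DMSO final) for 3 hr at 37C. Lysates received Eu-cryptate anti-pH2AX (S139) and d2 anti-H2AX antibodies; after 24 hr at room temperature, TR-FRET 665/620 nm ratio was read.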

[8] = qHTS for Inflammasome Signaling Inhibitors: IL-1-beta AlphaLISA screen against the NCATS CANVASS Library (AID 1347379); settings: THP-1 LPS/ATP, IL-1B AlphaLISA secretion, 16 h; series mostly up to 57.5 µM;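 further: human THP-1 cells primed with LPS then triggered with ATP; secreted IL-1B measured as AlphaLISA emission at 615 nm; lower signal means less IL-1B release which is the wanted effect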
In short: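 Secreted IL-1B from human THP-1 cells quantified by AlphaLISA 16 hr after compound addition (final up to 57.5 uM). A 1 hr compound pretreatment preceded inflammasome activation with 250 ng/mL LPS plus 1.25 mM ATP (final).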

[9] = qHTS for Antimalaria activity screened against the NCATS CANVASS Library (AID 1347380); further: nearly all actives have a fitted effect of over 40% in size; further: potency means the concentration at half of the fitted maximal effect; settings: P. falciparum Dd2 growth, SYBR Green fluorescence, 72 h; series mostly up to 28.7 µM
In short: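 SYBR Green fluorescence at 485/535 nm was read 18 hr after lysis. This followed a 72 hr incubation at 37C in 5% O2, 5% CO2 of Dd2-infected erythrocytes (0.3% parasitemia, 2.5% final hematocrit) with compounds titrated over 11 concentrations.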

[10] = Inflammasome Signaling qHTS Counterscreen: IL-1-beta AlphaLISA counterscreen against the NCATS CANVASS Library (AID 1347381); settings: Purified IL-1beta AlphaLISA signal interference counterscreen; series mostly up to 57.5 µM;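 further: cell-free check with purified IL-1β in medium and no THP-1 cells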
In short: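 Purified IL-1-beta (4 pg/well) + compound, 11-pt conc. series; acceptor beads 6 ug/mL + biotin-Ab 0.6 nM final, 1 h RT; SA-donor 24 ug/ml final, 30 min dark RT; read ex 680/em 615.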

SMILES | outcome [1] | outcome [2] | outcome [3] | outcome [4] | outcome [5] | outcome [6] | outcome [7] | outcome [8] | Potency [9] | outcome [10]
O=C1C[C@@H]2OCC=C3CN4CC[C@]56c7ccccc7N1[C@H]5[C@H]2[C@H]3C[C@H]46 | inactive | inactive | inactive | inactive | inactive | inactive | inactive | inactive | 13 µM (active) | inactive
COc1ccc2[nH]cc(CCN)c2c1 | inactive | inactive | inactive | inactive | inactive | inactive | inactive | inactive | inactive | inactive
